Experimental findings from PubChem BioAssay are described below.

Test [1] is described as follows: OD615 S. cerevisiae growth inhibition, permissive medium, pilot counter-assay, permissive growth control for S. cerevisiae lifespan shortening project (AID 705). As to conditions: OD615, 24 h, at 10 µM, stronger effect = higher value.
The nature of test [2]: Restrictive medium S. cerevisiae growth inhibition, OD615, pilot screen of yeast lifespan reduction project, restrictive growth control (AID 706;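 active = growth inhibition above a set limit, 3 SD over mean compound inhibition, in both replicates, cut at about 43% in these data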;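 note: modified DeaD lifespan yeast strain shifted to restrictive glucose medium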). As to conditions: OD615, 48 h, at 10 µM, stronger effect = higher value.
The nature of test [3]: viability gain of MRP-1-high H69AR cells under doxorubicin, pilot screen, MRP-1 activator project, CellTiter-Glo, duplicate (AID 807;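 active = viability increase at or above a cutoff of the median across tested compounds plus 3 SD, cut at about 8.5% in these data, passing the limit was not always enough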;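 note: compound pretreatment 18-22 h then 72 h combined with doxorubicin; 0% = doxorubicin alone and 100% = vehicle without doxorubicin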). As to conditions: H69AR viability with doxorubicin, CellTiter-Glo luminescence; at 10 µM; stronger effect = higher value. Background: Cellular ATP, detected with luciferase, serves as a proxy for viable cell number.
Test [4] can be described thus: growth suppression of beta-catenin knockout HCT116, pilot screen, human colon tumor cells (AID 823;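 active = cell viability at or below a set limit in both duplicate runs, the limit being the all-compound median minus 4 SD, cut at about 23% in these data, passing the limit was not always enough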;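 note: 0% = wells killed by 20 µM Hyamine and 100% = untreated DMSO cell wells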). As to conditions: CellTiter-Glo, 60 h, at 10 µM, stronger effect = lower value.
The nature of test [5]: inhibitors of the yeast RAM network, pilot screen, dse1pr::URA3 reporter, 5-FOA selection (AID 869;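 active = inhibition over a set limit, the all-compound mean plus 3 SD, in both replicate runs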;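 note: 0% = DMSO wells with no growth and 100% = 10 µM 1-NA-PP1 with full growth; RAM network block rescues cells from 5-FOA so hits raise OD615 growth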). As to conditions: S. cerevisiae dse1pr::URA3 5-FOA growth, OD615, 2 d, at 10 µM, stronger effect = higher value.
Test [6] is described as follows: RAM signaling pathway blockade in yeast – S. cerevisiae, Pdr1DBD-CYC8 efflux-inhibited sensitized strain, primary screen (AID 1298;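 active = RAM network inhibition above 8.4% in each of two replicates, 3 SD over the compound average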;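 note: 0% = DMSO untreated cells without growth and 100% = 10 µM 1-NA-PP1 full growth; higher means more yeast growth rescued from 5-FOA killing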). As to conditions: S. cerevisiae cbk1-as DSE1-URA3 strain, 5-FOA growth OD615, 2 d; at 50 µM; stronger effect = higher value.
A short description of test [7]: growth suppression of PTEN-deleted HCT116, pilot screen, cell-based, HCT116 clonal line, CellTiter-Glo (AID 824;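 active = viability at or below 27.92% in each of two runs, the all-compound median minus 4 SD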;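 note: 0% = 20 µM Hyamine control and 100% = vehicle cell control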). As to conditions: 60 h, at 10 µM, stronger effect = lower value.
The nature of test [8]: Recombinant Mtb pantothenate synthetase (PanC) inhibitors, coupled enzyme, confirmatory (AID 375; call rule not given here). As to conditions: coupled enzyme assay.
Test [9] concerns the target Pantothenate synthetase (Mycobacterium tuberculosis (strain ATCC 25618 / H37Rv)) (UniProt P9WIL5). The description is as above. As to conditions: coupled enzyme assay; at 10 µM, stronger effect = higher value.

pIC50: −log10 of the molar value. Results filed as inconclusive are left out. Activity calls are given as the source filed them.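 Rule for the calls, unless noted: active = growth inhibition above 25% in both replicates, a cutoff set 3 SD above the mean; inconclusive = above 25% in only one replicate; inactive = the rest.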

Pantothenate synthetase (Mycobacterium tuberculosis (strain ATCC 25618 / H37Rv)), sequence (P9WIL5 whole entry, looked up): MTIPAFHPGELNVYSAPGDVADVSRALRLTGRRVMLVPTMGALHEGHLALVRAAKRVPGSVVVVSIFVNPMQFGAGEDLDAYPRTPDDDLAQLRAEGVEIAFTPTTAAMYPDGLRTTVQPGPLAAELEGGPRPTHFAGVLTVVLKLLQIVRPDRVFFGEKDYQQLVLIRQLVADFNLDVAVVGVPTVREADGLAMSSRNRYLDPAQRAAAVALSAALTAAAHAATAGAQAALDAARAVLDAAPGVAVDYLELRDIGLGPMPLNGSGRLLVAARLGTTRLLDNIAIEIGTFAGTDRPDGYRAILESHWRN

As a reminder, the viability is a read-out of living cells in per cent, often relative to untreated cells. One may read the inhibition as the change of the read-out against control, counted positive when it falls. Turning to `Cc1cc(OCC(=O)NC2CCS(=O)(=O)C2)c2c3c(c(=O)oc2c1)CCC3` (centres undefined), the growth inhibition in [1] was -13.3% (inactive); in [2], -15.4% (inactive). The viability increase in test [3] is -5.3% (inactive). In addition, in test [4], the viability was 87.2% (inactive). For the same compound, in [5], the inhibition is 1.55% (inactive). Further, in [6], the RAM network inhibition was 2.75% (inactive).
For `COc1ccc(C2C(C(=O)N3CCC4(CC3)OCCO4)CC(=O)N2c2ccc(OC)cc2)cc1` (centres undefined), the growth inhibition in test [1] was -8.58% (inactive); in [2] it was -2.57% (inactive). The viability increase in test [3] is -3.2% (inactive). Moreover, the viability in [7] was 103% (inactive). Besides, in test [5], the inhibition was 1% (inactive). Further, the RAM network inhibition in [6] is 5.09% (inactive).
In the case of `CN1C(=O)C(Cc2cccs2)C(=O)N(C)C1=O`, the growth inhibition was -5.75% (inactive) in test [1] and -4.64% (inactive) in test [2]. Moreover, the viability increase in test [3] was 0% (inactive). In addition, the viability is 100% (inactive) in [4] and 98.9% (inactive) in [7]. Further, the inhibition in test [5] is 0.795% (inactive). Further, in [6], the RAM network inhibition is 4.94% (inactive).
With `CN1CCN(c2ccc(NC(=O)C(C)(C)C)cc2)CC1`, the growth inhibition in test [1] is -17.9% (inactive); in test [2] it was 6% (inactive). For the same compound, in test [3], the viability increase was -1.56% (inactive). Further, the viability in test [4] was 94.8% (inactive). Further, the inhibition in [5] was 1.54% (inactive). In addition, in test [6], the RAM network inhibition was 5.29% (inactive).
One may read the pIC50 as the negative decadic logarithm of the IC50, by convention in mol/L. Turning to `Cc1cc(NC(=O)c2noc3c2CCCCC3)nn1Cc1ccc(Cl)cc1`, in test [8] (measured here: coupling enzymes IC50 repeat trials unless noted), the negative logarithm of the IC50 (pIC50) was less than 4.00. The outcome in test [9] was inactive.
Consider `COc1cccc(N2C(=O)CC(=O)NC2=O)c1`, for which the growth inhibition was -5.82% (inactive) in test [1] and -6.37% (inactive) in [2]. The viability increase in [3] is -0.55% (inactive). Further, the viability in test [7] was 108% (inactive). Further, the inhibition in test [5] was 1.5% (inactive). Also, in [6], the RAM network inhibition is 1.99% (inactive).
For the compound `CCOC(=O)N(CC)c1ccc(C(O)(C(=O)OCC)C(F)(F)F)cc1` (centres undefined), the growth inhibition is -2.74% (inactive) in test [1] and -2.65% (inactive) in test [2]. Further, the viability increase in test [3] was -0.35% (inactive). The viability is 92.5% (inactive) in test [4] and 95.3% (inactive) in test [7]. Further, the inhibition in test [5] is 0.745% (inactive). In [6], the RAM network inhibition was 0.46% (inactive).
For `C[C@H]1CCC[C@@H](O)CCC/C=C/c2cc(O)cc(O)c2C(=O)O1`, the growth inhibition was -5.6% (inactive) in test [1] and -3.65% (inactive) in test [2]. Also, the viability increase in [3] is -7.59% (inactive). For the same compound, the viability in [4] was 46.9% (inactive); in [7], 44.9% (inactive). For the same compound, in test [5], the inhibition is 0.64% (inactive). Moreover, in [6], the RAM network inhibition is 1.97% (inactive).
As for `C=Cn1ccnc1P(=S)(c1cc(N(CC)CC)ns1)c1nccn1C=C`, the growth inhibition in [1] is -0.585% (inactive); in [2], 21.8% (inactive). For the same compound, the viability increase in test [3] was -0.61% (inactive). Moreover, the viability in test [4] is 92.1% (inactive); in [7], 90.5% (inactive). Further, the inhibition in test [5] is 1.49% (inactive). Moreover, the RAM network inhibition in test [6] is 2.27% (inactive).
For the compound `COCCOC(=O)C1=C(N)OC(C)=C(C(=O)OC)C12C(=O)Nc1ccccc12` (centres undefined), the results for the growth inhibition in test [1] and in test [2] were -5.22% (inactive) and -5.97% (inactive), respectively. In [3], the viability increase is -4.28% (inactive). Further, the viability in test [7] is 93% (inactive). Further, in [5], the inhibition was 2.54% (inactive). Further, the RAM network inhibition in test [6] was 3.95% (inactive).
`Clc1cccc(CN2CCCCC2c2cccnc2)c1` (centres undefined): the growth inhibition in test [1] is -8.37% (inactive); in [2] it was -2.08% (inactive). Besides, the viability increase in test [3] was 0.65% (inactive). The viability is 81.9% (inactive) in [4] and 85.3% (inactive) in test [7]. In addition, the inhibition in [5] was 1.16% (inactive). For the same compound, in test [6], the RAM network inhibition is -0.74% (inactive).
In the case of `CC(C)(C)C1CCc2onc(C(=O)Nc3cnn(Cc4ccc(F)cc4)c3)c2C1` (centres undefined), the negative-log IC50 (pIC50) in test [8] (measured here: coupling enzymes IC50 repeat trials) and in test [8] (measured here: coupling enzymes counter-screen IC50) was less than 4.00 throughout.
In the case of `COP(=S)(OC)SCN1C(=O)c2ccccc2C1=O`, the results for the growth inhibition in test [1] and in [2] were 14% (inactive) and 26.2% (inactive), respectively. The viability increase in [3] is -4.23% (inactive). In addition, the viability in [4] is 94.2% (inactive); in test [7], 84.9% (inactive). The inhibition in [5] is 1.48% (inactive). For the same compound, the RAM network inhibition in [6] is 3.76% (inactive).
On to `CCCCCn1c(=O)c(C(=O)Nc2ccncc2)c(O)c2ccccc21`, for which the figures for the growth inhibition in [1] and in [2] were 92.1% (active) and 100% (active), respectively. Further, the viability increase in test [3] was -8.28% (inactive). Besides, the viability in [4] is 13.2% (active); in test [7], 9.96% (active). Besides, the inhibition in test [5] was -0.43% [strain carries analog-sensitive mutant Cbk1 kinase] (inactive). Moreover, the RAM network inhibition in test [6] was -1.36% (inactive).
For `Cc1nn(C2CCOC(C)(C)C2)c2c1C(c1ccc3c(c1)OCO3)SCC(=O)N2` (centres undefined), the growth inhibition in [1] was 7.63% (inactive); in test [2], 14.5% (inactive). Besides, the viability increase in test [3] was -0.34% (inactive). Moreover, in [4], the viability was 97% (inactive). For the same compound, the inhibition in test [5] is 0.985% (inactive). Further, the RAM network inhibition in test [6] is 1.2% (inactive).
Consider `CCCCCCn1c(=O)c(C(=O)Nc2ccncc2)c(O)c2ccccc21`, for which the growth inhibition was 93.5% (active) in [1] and 97.4% (active) in test [2]. Besides, the viability increase in [3] was -7.48% (inactive). The inhibition in test [5] was -0.885% [strain carries analog-sensitive mutant Cbk1 kinase] (inactive). Moreover, the RAM network inhibition in test [6] is -1.58% (inactive).
